High-throughput results (PubChem BioAssay)
Sampled rows, rich in hits. Any-hit rate of the full collection: about 5.4%.
VACV mCherry inh – vaccinia inhibition (mCherry reporter). Potency, µM (doses to about 36.5 µM), for the others: at the top dose activity change, negative = inhibition, usual class: inhibitors. Vaccinia virus mCherry reporter infection, fluorescence. hit rate 0.63% among 310,000; calls by dose curve; tested in A549 cells; further: nearly all actives have a fitted effect of over 35% in size
VACV Venus inh – vaccinia inhibition (Venus reporter); Vaccinia virus Venus reporter expression, fluorescence; Potency, µM (series often up to 36.5 µM), without a hit: at the highest dose activity change, negative = inhibition, hits mostly inhibitors; hit rate 0.46% among 330,000; AID 720580; calls by dose curve; tested in A549 cells; further: nearly all actives have a fitted effect of over 30% in size
Sm TGR inh – S. mansoni TGR enzyme inhibition | Q962Y6 | purified TGR, DTNB reduction, TNB absorbance 405 nm | Potency, µM (doses to about 114 µM), for inactives: at the top dose activity change, negative = inhibition, actives largely listed as inhibitors | hit rate 3% among 360,000; active means well fitted inhibition curve with a large enough effect; inconclusive means small, poorly fitted or top-dose-only effect; inactive means no such curve, though single readings can be large or run the other way; further: nearly all actives have a fitted effect of over 60% in size
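Kinetic colorimetric format: TGR-catalysed, NADPH-driven DTNB reduction monitored via TNB absorbance. Enzyme dispensed at 20 nM; compound exposure 15 min at room temperature before reaction start.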
LASV entry inh – blocks Lassa virus binding to or entry into cells. Lassa virus pseudotype entry inhibition, cell reporter. Potency, µM (series often up to 37.9 µM), for the others: top-dose activity change, negative = inhibition, actives largely listed as inhibitors. hit rate 1.2% among 300,000. AID 540256; calls by dose curve; tested in HEK293 cells; further: nearly all actives have a fitted effect of over 50% in size
FMDV inh – antivirals against foot and mouth disease virus; FMDV antiviral cell-based qHTS; Potency, µM (titrated, usually from 57.9 µM), for inactives: top-dose activity change, negative = inhibition, actives largely listed as inhibitors; hit rate 1.2% among 410,000; calls by dose curve; tested in HEK293T cells; further: read-out not given here; nearly all actives have a fitted effect of over 45% in size
MARV entry inh – Marburg virus entry inhibition; Potency, µM (doses to about 37.8 µM), for inactives: at the highest dose activity change, negative = inhibition, actives largely listed as inhibitors; hit rate 1.8% among 300,000; Marburg virus pseudotyped entry inhibition, cell reporter; calls by dose curve; tested in HEK293 cells
Starred values were filed as active, the others as inactive; ! = not confirmed by another sample; [ ] = another dose, or the depositor's remark. On the % scale 0 is the no-effect control and ±100 the full control effect; potency means the concentration at half of the fitted maximal effect.

For CCOC(=O)c1c(NC(C)=O)sc2c(OCC(O)CN(CC)CC)c(Br)ccc12 (configuration not stated) the results were VACV mCherry inh -12%, VACV Venus inh -15%, Sm TGR inh -32%, LASV entry inh 2.5µM*, FMDV inh 14% and MARV entry inh 11µM*.
`CC(C(=O)NC1C(=O)N2C(C(=O)O)=C(CSc3nnnn3C)CSC12)n1cc(Br)cn1` (configuration not stated) gave VACV mCherry inh -4%, VACV Venus inh -1%, Sm TGR inh 0.56µM*, LASV entry inh 10%[46.1 µM], FMDV inh -2% and MARV entry inh 0%[46.1 µM].
`CCOC(=O)C1(CCCc2ccccc2)CCN(Cc2cn(CC)nc2C)CC1` gave VACV mCherry inh -2%, VACV Venus inh -22%, Sm TGR inh 99%, LASV entry inh inconclusive, FMDV inh inconclusive and MARV entry inh 8.9µM*.
Screening O=C(CBr)c1ccc([N+](=O)[O-])c(CS(=O)(=O)c2ccc(Cl)cc2)c1 returned VACV mCherry inh -12%, VACV Venus inh -19%, Sm TGR inh 5µM* and FMDV inh -28%.
For Cc1ccc(Cn2c(C(=O)O)c(CNCc3ccc(OC(C)C)cc3)c3ccc(C)cc32)cc1 the results were VACV mCherry inh inconclusive, VACV Venus inh inconclusive, Sm TGR inh 4%, LASV entry inh inconclusive and FMDV inh inconclusive.
`CCOc1c(CC2C(=O)Nc3ccc(Br)cc32)cccc1OC` (configuration not stated) gave VACV mCherry inh -15%, VACV Venus inh -4%, Sm TGR inh -11%, LASV entry inh 3%[46.1 µM], FMDV inh -22% and MARV entry inh 0%[46.1 µM].
`O=C(COc1cccc(Br)c1)Nc1ccc(Cl)c(S(=O)(=O)N2CCOCC2)c1` gave VACV mCherry inh -23%, VACV Venus inh -8%, LASV entry inh -22%[46.1 µM], FMDV inh inconclusive and MARV entry inh inconclusive.
For O=C(CSc1ccc(-c2ccco2)nn1)Nc1ccccc1F the results were Sm TGR inh 14µM* and FMDV inh -15%.
Screening Cc1ccc(-n2ncc3c(NCc4ccco4)ncnc32)c(C)c1 returned VACV mCherry inh -27%, VACV Venus inh -19%, Sm TGR inh 40µM* and FMDV inh -19%.
`Cc1ccc(C(C)C)c(OCc2nn(CC(=O)c3ccc(Cl)cc3)c3[n+]2CCCCC3)c1` gave VACV mCherry inh -13%, VACV Venus inh inconclusive, Sm TGR inh -13%, LASV entry inh inconclusive, FMDV inh 32µM* and MARV entry inh inconclusive.
CCOC(=O)c1c(CNCCN(CC)CC)n(C)c2cc(Br)c(OC)cc12 was read as VACV Venus inh -7%, Sm TGR inh 3%, LASV entry inh inconclusive, FMDV inh -26% and MARV entry inh 11µM*!.
For CCCNC(=O)COC(=O)/C=C/c1ccc(C)o1 the results were VACV mCherry inh -8%, VACV Venus inh -12%, Sm TGR inh 40µM*, FMDV inh 8% and MARV entry inh 1%[46.1 µM].
Screening O=C(COC(=O)c1ccc(S(=O)(=O)N2CCCCC2)cc1)NCc1ccccc1 returned VACV mCherry inh -16%, VACV Venus inh -16%, LASV entry inh 5%, FMDV inh -18% and MARV entry inh -24%.
`CN(CC(=O)Nc1nc2ccccc2s1)S(=O)(=O)c1ccc(Cl)cc1` gave Sm TGR inh -22%, LASV entry inh 18%, FMDV inh -27% and MARV entry inh 14%.
For COc1ccccc1CNC(=O)CCC1N=C2c3ccccc3N=C(SCc3ccc(C)cc3C)N2C1=O (configuration not stated) the results were VACV mCherry inh inconclusive, VACV Venus inh inconclusive, Sm TGR inh 9%, LASV entry inh inconclusive, FMDV inh -25% and MARV entry inh inconclusive.
`O=C(O)C[C@H](C(=O)OCCOc1ccccc1)N1CCOCC1` gave MARV entry inh 0%.
For CC1(C)CC(NC(=O)C2=C(C(=O)NC3CC(C)(C)NC(C)(C)C3)CCCC2)CC(C)(C)N1 the results were MARV entry inh -17%.
Screening CCCn1c(=NC(=O)CS(=O)(=O)c2ccccc2)sc2cc(S(C)(=O)=O)ccc21 returned VACV mCherry inh -15%, VACV Venus inh -12%, Sm TGR inh -6%, LASV entry inh -16%, FMDV inh -12% and MARV entry inh -25%.
`Oc1ccc(/C=N/NC(=S)NC2CC3CCC2C3)cc1` (configuration not stated) gave VACV mCherry inh -22%, VACV Venus inh 0%, Sm TGR inh -24%, LASV entry inh 11µM*, FMDV inh 11% and MARV entry inh inconclusive.
For COc1ccccc1/C=C/C(=O)Nc1cccc(S(=O)(=O)NC2=NCCCCC2)c1 the results were VACV mCherry inh inactive, VACV Venus inh -13%, Sm TGR inh 1%, LASV entry inh inconclusive, FMDV inh -10% and MARV entry inh 11µM*.
Screening Nc1ccc(C(=O)OCCCc2nc3cc4ccccc4cc3[nH]2)cc1 returned Sm TGR inh 5% and FMDV inh 23%.
For CN[C@@H]1C[C@H](c2ccc(Cl)c(Cl)c2)c2ccccc21 the results were FMDV inh inconclusive and MARV entry inh 4.6µM*.
`NC(Cc1c[nH]c2ccccc12)C(=O)NCc1ccccc1` (configuration not stated) gave VACV mCherry inh -8%, VACV Venus inh 5%, Sm TGR inh 1%, LASV entry inh -16%[46.1 µM], FMDV inh 1% and MARV entry inh inconclusive.
Screening CC(C)c1ccc(NC(=O)Nc2nc(C(N)c3ccccc3)cs2)cc1 (configuration not stated) returned VACV mCherry inh -27%, VACV Venus inh inconclusive and FMDV inh -24%.
Screening CC(C)=CCC/C(C)=C/CO/N=C1\C[C@@H](O)[C@@H](O)[C@@H]2[C@@H]3C(=O)N(c4cccc(Oc5ccccc5)c4)C(=O)[C@@H]3CC[C@@H]12 returned MARV entry inh 26%[14.2 µM].
O=S(=O)(c1ccc2c(c1)CCCC2)N1CCN(c2nc(-c3cccs3)nc3ccccc23)CC1 was read as VACV mCherry inh -12% and VACV Venus inh -13%.
